# Shown are actives, neighbours in structure and some others; about 19% of the full set was active somewhere.
# TDP1 cell noCPT – qHTS for Inhibitors of human tyrosyl-DNA phosphodiesterase 1 (TDP1): qHTS in cells in absence of CPT; DT40 Tdp1-/- hTDP1 cells, no CPT, ATP luminescence, 48 h; Potency, µM (series often up to 46.2 µM), without a hit: top-dose activity change, negative = growth inhibition, usual class: inhibitors; 15% of 420,000 active; AID 686978, 2013; also: nearly all actives have a fitted effect of over 55% in size
#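 Chicken DT40 Tdp1-/- cells complemented with human TDP1, screened without camptothecin (DMSO vehicle only), 400 cells/well. Compounds pin-transferred, cells incubated at 37 °C for at least 48 hr. Growth read as ATP-dependent luminescence (CellTiter-Glo, 30 min at RT).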
# HT1080 IDH1KD tx – toxicity to HT-1080 IDH1 knockdown cells (counter line); HT-1080 IDH1 knockdown viability, ATP luminescence, 48 h; 2% of 360,000 active; Potency, µM (highest dose often 46.1 µM), inactives show at the top dose activity, negative = toxicity, usual class: cytotoxic;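 also: 0% = DMSO wells and -100% = cell-free medium wells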
#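 In this qHTS, HT-1080 cells depleted of IDH1 are exposed for 48 h at 37 °C to compound titrations. Toxicity is scored from CellTiter-Glo luminescence, with DMSO as full viability and medium alone as none.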
# KB-V1 MDR tox – KB-V1 MDR subline cytotoxicity; AID 1347076; Potency, µM (highest dose often 46.1 µM), usual class: cytotoxic; KB-V1 MDR cells viability, CellTiter-Glo, 72 h; 3.4% of 400,000 active; also: nearly all actives have a fitted effect of over 60% in size
#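 KB-V1, DMEM (no phenol red) + 10% FBS; cpd pin-transferred, titration series; 72 h, 37 degrees C; CellTiter-Glo, luminescence. Data normalized, curve-fit.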
# HT1080NT lethal – kills 2HG-producing HT-1080-NT fibrosarcoma cells. HT-1080-NT fibrosarcoma viability, CellTiter-Glo ATP luminescence, 48 h. Potency, µM (doses to about 46.1 µM), without a hit: at the top dose activity, negative = less viability, usual class: cytotoxic. 1.6% of 360,000 active. AID 686970;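 also: NT is the 2HG producing partner of a matched IDH1 knockdown line; 0% = DMSO-treated cells and -100% = media-only wells without cells; nearly all actives have a fitted effect of over 55% in size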
#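 Luminescent CellTiter-Glo readout after 48 hours of compound exposure at 37 degrees C defined viability of HT-1080-NT cells. Activity was normalized to DMSO wells and cell-free media wells; concentration-response curves were fitted and assigned curve classes.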
# KB-3-1 cytotox – KB-3-1 parental cell cytotoxicity; KB-3-1 viability, CellTiter-Glo ATP luminescence, 72 h; Potency, µM (titrated, usually from 46.1 µM), actives largely listed as cytotoxic; 1.4% of 400,000 active; AID 1347075; also: nearly all actives have a fitted effect of over 60% in size
#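 KB-3-1 parental drug-naive adenocarcinoma cells in DMEM/10% FBS, incubated 72 h at 37 C with pin-transferred compounds across a concentration series. Viability by CellTiter-Glo luminescence; concentration-response curves fitted after normalization.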
# TDP1 cell CPT – growth inhibition of DT40 Tdp1-/-;hTDP1 cells with camptothecin (screen for TDP1 inhibitors) | Potency, µM (series often up to 46.2 µM), for the others: at the top dose activity change, negative = growth inhibition, most hits filed as inhibitors | chicken DT40 Tdp1-/-;hTDP1 cells + 20 nM CPT, ATP luminescence, 48 h | 12% of 420,000 active | AID 686979; also: nearly all actives have a fitted effect of over 55% in size
#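 Chicken DT40 Tdp1-/- cells complemented with human TDP1, 400 cells/well, exposed to compounds plus 20 nM camptothecin for at least 48 h at 37 C; viability read as ATP content by CellTiter-Glo luminescence.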
# Starred values were filed as active, the others as inactive; i = inactive; ? = inconclusive; · = no result given; ! = not confirmed by another sample. Calls follow the shape of the dose curve; as a rule, active = well fitted curve in the direction sought with a large enough effect; inconclusive = small, poorly fitted or top-dose-only effect, or another doubt; inactive = no such curve, though single readings can be large; an effect the other way counts as inactive or inconclusive. Unless noted, % is scaled to controls: 0 for no effect and ±100 for the full control effect; potency is read from the fitted curve at half-maximal effect.
SMILES,TDP1 cell noCPT,HT1080 IDH1KD tx,KB-V1 MDR tox,HT1080NT lethal,KB-3-1 cytotox,TDP1 cell CPT
CCc1ccc(N(CC(=O)NC(C)(C)C)C(=O)CNC(=O)c2cccs2)cc1,0%,13%,?,8%,i,-3%
CC(=O)c1cccc(CN2CCC(n3nccc3NC(=O)CCCc3ccccc3)CC2)c1,-15%,9%,?,0%,i,-23%
Cc1ccc(NC(=S)C2=C(O)c3sccc3N(C)S2(=O)=O)cc1,?,2%,i,-5%,i,?
COCc1c(C(=O)N2CCN(C(C)C)CC2)cnn1-c1nccc(-c2cc(C)sc2C)n1,-11%,·,·,·,·,3%
CC1C(=O)N(Cc2cn(CC3CCCCC3)nn2)CCS(=O)(=O)N1Cc1ccc(-c2ccccc2)cc1 (centres undefined),15µM*,?,?,?,?,23µM*
COc1ccc(CNc2ncnc3onc(-c4ccc(F)cc4)c23)cc1,29µM*,·,?,·,i,21µM*
Cc1ccc(OCC(=O)N(Cc2cccs2)C2CCS(=O)(=O)C2)cc1 (centres undefined),-7%,-7%,?,-9%,i,1%
CC(=O)N[C@@H]1C=C[C@@H](CC(=O)NCc2ccc(Cl)cc2)O[C@@H]1CO,-5%,13%,i,15%,i,-21%
COc1ccc(N2CCC(CNC(=S)Nc3cc(C)ccc3C)C2)cc1 (centres undefined),16µM*,3%,18µM*,-22%,i,16µM*
CCn1cc(/C=C/c2cc[n+](C)cc2)c2ccccc21,1µM*,?,i,?,i,0.33µM*
CC(=O)N1CCc2cc(S(=O)(=O)NC(C(=O)Nc3ccc(C)cc3C)C(C)C)ccc21 (centres undefined),?,·,i,·,i,-4%
CC(C)OCCCNC(=O)CCCn1c(SCC(=O)c2ccc(Br)cc2)nc2c(sc3ccccc32)c1=O,-23%,·,·,·,·,-13%
CC(C)CCN(C(=S)Nc1cccc(F)c1)C(C)c1cccs1 (centres undefined),1%,3%,i,16%,i,?
COC(=O)C(C)Sc1ccc2nnc(-c3ccccc3)n2n1 (centres undefined),-28%,4%,i,0%,i,?
COc1ccc(C(=O)CN2CCN(c3ccc(F)cc3)CC2)cc1,-7%,1%,i,0%,i,1%
CCCCN(C(=O)CSCC(=O)Nc1ccc(C)cc1)c1c(N)n(CC(C)C)c(=O)[nH]c1=O,1%,0%,i,0%,i,3%
COc1ccc(CNC(=O)CN(C)S(=O)(=O)c2ccc3c(c2)c(=O)n(C)c(=O)n3C)cc1,16µM*!,1%,i,0%,i,?
C=CCN1CCCC1CNC(=O)c1cc(S(N)(=O)=O)cc(OC)c1OC (centres undefined),-6%,·,·,·,·,-1%
COc1ccc2nc(NC(=O)C3CCN(S(=O)(=O)c4cccc5nsnc45)CC3)sc2c1,?,?,1.6µM*,-11%,?,15µM*
COc1ccc(C(=O)COC(=O)C(Cc2c[nH]c3ccccc23)NC(=O)c2ccc(C(C)(C)C)cc2)cc1 (centres undefined),13µM*,·,i,·,i,18µM*
CN[C@H]1CCc2cc(OC)c(OC)c(OC)c2-c2ccc(N(C)CC(OC)OC)c(=O)cc21,6.5µM*,?,?,4.1µM*,2.6µM*,7.3µM*
CC(=O)c1ccc(NC(=O)C2CCC(CNS(=O)(=O)c3cccc4nsnc34)CC2)cc1 (centres undefined),-9%,·,i,·,i,2%
CCC1CCCCN1CCCNC(=O)c1ccc2c(c1)sc1nc(-c3ccc(F)cc3)cn12 (centres undefined),2.6µM*,·,i,·,i,4.1µM*
Cc1nc(Nc2ccccc2Cl)sc1C(=O)Nc1ccccc1,21µM*,-8%,?,-4%,i,18µM*
COc1ccc(-c2noc(N3CCC(C(=O)Nc4cccc(C)c4C)CC3)n2)cc1,15µM*,·,·,·,·,?
SMILES,TDP1 cell noCPT,HT1080 IDH1KD tx,KB-V1 MDR tox,HT1080NT lethal,KB-3-1 cytotox,TDP1 cell CPT
Cc1ccc(-n2nc3c(c2NC(=O)/C=C\c2ccc4c(c2)OCO4)CSC3)c(C)c1,-15%,-1%,i,3%,i,-20%
COCCN(C(=S)Nc1cc(C)cc(C)c1)C(C)c1ccco1 (centres undefined),26µM*,2%,i,12%,i,?
O=c1[nH]c2ccccc2nc1/C=C/c1ccccc1,-26%,-4%,i,-1%,i,?
CCOC(=O)c1sc2c(c1C)c(=O)n(CCO)c(=O)n2Cc1ccccc1,16µM*,2%,i,?,i,15µM*
CC1(C)CC2CC(C)(CN2C(=O)c2cc(-c3ccccc3O)on2)C1 (centres undefined),13µM*,1%,i,17%,?,?
CC(c1cccs1)N(Cc1ccco1)C(=O)Nc1ccc(Cl)c(Cl)c1 (centres undefined),?,-25%,16µM*,-17%,i,?
Nc1ccc(-c2nc3ccc(C(=O)O)cc3s2)cc1,-26%,?,i,-24%,i,-30%
CCOc1ccc(CCNC(=O)CSCc2nc(-c3cccc(C)c3)oc2C)cc1OCC,13µM*,·,?,·,i,?
COc1ccccc1Cn1c(=O)c2ccccc2n2c(Sc3ncnc4sccc34)nnc12,21µM*,?,?,?,?,21µM*
Cc1ccc(NC(=O)C2CCN(S(=O)(=O)c3c(C)noc3/C=C/c3ccco3)CC2)cc1C,13µM*,·,·,·,·,?
N/C(=N\OS(=O)(=O)c1ccccc1)c1ccccn1,?,13%,i,8%,i,?
CCOC(=O)c1[nH]c2ccccc2c1NC(=O)c1ccccc1F,?,·,i,·,i,?
COC(=O)CN(c1cc(Cl)ccc1OC)S(=O)(=O)c1ccc(OC)c(OC)c1,-24%,-1%,2.3µM*,3%,i,?
CC1CCCCC1NC(=O)CNC(=O)c1cccs1 (centres undefined),-21%,0%,i,-1%,i,10%
O=C(Nc1ccc(Cl)cn1)C1CCN(c2ncnc3c2nc2n3CCCCC2)CC1,16µM*,?,21µM*,?,?,?
N#Cc1c2c(c(Cl)n3c1nc1ccccc13)CCCC2,0.89µM*,·,i,·,i,0.71µM*
COc1ccc(-c2c(C)nn3c(C(F)(F)F)cc(C)nc23)cc1OC,?,·,·,·,·,-28%
Cc1cc(C)n(-c2ccc(C(=O)Nc3cccnc3)cc2)n1,-5%,17%,i,16%,i,-2%
